# According to PubChem BioAssay AID1030 (National Center for Advancing Translational Sciences (NCATS), 2008):
# Where “and” joins values, the source holds several entries; their conditions need not be identical. Identical values can stand only once. The campaign covered roughly 220,000 compounds. About 16,000 (7.3%) were called active. Not shown: some 25% with an inconclusive outcome. Calls come from the whole dose curve; as a rule, active = well fitted inhibition curve with a large enough effect (not every such curve was filed as active); inconclusive = small, poorly fitted or top-dose-only effect, or another doubt; inactive = no such curve, though single readings can be large or run the other way. The entries come from a sample that favours actives as a whole. Where a structure was tested more than once in an assay, its records may differ in their call.
# Molecular target: Aldehyde dehydrogenase 1A1 (Homo sapiens) (UniProt P00352)
# Sequence (P00352 whole entry, looked up): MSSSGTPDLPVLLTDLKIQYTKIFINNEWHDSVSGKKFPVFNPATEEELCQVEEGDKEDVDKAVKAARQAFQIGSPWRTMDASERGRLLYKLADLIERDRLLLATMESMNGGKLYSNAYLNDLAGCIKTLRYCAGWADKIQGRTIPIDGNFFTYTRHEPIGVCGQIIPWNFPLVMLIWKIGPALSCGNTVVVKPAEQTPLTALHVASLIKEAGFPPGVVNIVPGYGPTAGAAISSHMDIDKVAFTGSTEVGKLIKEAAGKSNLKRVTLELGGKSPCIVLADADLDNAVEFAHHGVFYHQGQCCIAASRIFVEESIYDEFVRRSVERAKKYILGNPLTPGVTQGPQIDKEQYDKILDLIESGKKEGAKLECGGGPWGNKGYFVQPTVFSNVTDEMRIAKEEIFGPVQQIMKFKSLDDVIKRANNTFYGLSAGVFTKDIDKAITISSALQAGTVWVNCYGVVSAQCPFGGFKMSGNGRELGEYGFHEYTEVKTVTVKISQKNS
# Experiment: qHTS Assay for Inhibitors of Aldehyde Dehydrogenase 1 (ALDH1A1);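 for activity, negative = inhibition: plate controls were no enzyme wells and a reference inhibitor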
# Settings: Purified ALDH1A1, NADH fluorescence, propionaldehyde substrate; series mostly up to 75.3 µM; activity, negative = inhibition: at the top concentration
# Potency is the fitted concentration of half-maximal effect.
SMILES,Potency,"activity, negative = inhibition"
CC1=C(C(=O)Nc2ccccc2)SCCO1,,-8.55% (inactive)
CC(C)(Cc1c[nH]c2ccc(Cl)cc12)NCCOc1ccccc1OCC1CC1,inactive,
OC(Cn1c2ccccc2c2ccccc21)C[n+]1ccccc1 (configuration not stated),,8.11% (inactive)
COc1ccc(-c2nn(CCC#N)cc2C(=O)O)cc1,,12.9% (inactive)
O=c1c2ccccc2nc(-c2ccc(Cl)cc2Cl)n1-c1ccncc1,,-6.03% (inactive)
CCCCCCCCc1[se]c2ccccc2c1Br,,-6.52% (inactive)
CCCCCCN=C(CC)c1c(O)n(CCCC)c(=O)[nH]c1=O,,-12.5% (inactive)
Cc1cccc2c(CCN)c[nH]c12,,1.85% (inactive)
Cc1noc(C)c1CSc1nc2cc(S(=O)(=O)N3CCOCC3)ccc2o1,3.55 µM (active),
N#CC(C#N)=Cc1cc(O)c(O)c([N+](=O)[O-])c1,inactive and 20 µM (active),
CCC1(c2ccccc2)C(=O)NC(=O)N(C)C1=O (configuration not stated),,-2.03% (inactive)
OC1/C(=C/c2ccc(C(F)(F)F)cc2)N2CCC1CC2 (configuration not stated),,5.45% (inactive)
COP(=O)(OC)C(NC(=O)c1ccc(C)cc1)C(Cl)(Cl)Cl (configuration not stated),,1.19% (inactive)
O=c1[nH]c(=O)n(-c2ccccc2)c(O)c1C=NC12CN3CN(CN(C3)C1)C2,,4.54% (inactive)
O=C(O)CCn1cc(C=C2C(=O)NC(=S)NC2=O)c(-c2cccc(Br)c2)n1,10 µM (active),
Cc1cccc2c3c(ccc12)C1=C(C(=O)C3=O)C(C)CO1 (configuration not stated),17.8 µM (active),
COc1ccc(CN2CCN(c3ccccc3F)CC2)c(OC)c1,,-7.76% (inactive)
NC(=O)Nc1cccc(C(F)(F)F)c1,,9.13% (inactive)
CS(=N)(=O)CC[C@H](N)P(=O)(O)O (some centres not stated),,4.42% [at 13.5 µM] (inactive)
COc1ccccc1-c1[se]c2ccccc2c1I,,7.96% (inactive)
COc1ccc(C2Oc3c(I)c(OC)cc(OC)c3CC2O)cc1OC (configuration not stated),,9.99% (inactive)
c1ccc2c(c1)[I+]c1ccccc1-2,,-5.77% (inactive)
N[C@H](Cc1o[nH]c(=O)c1Cl)C(=O)O,,5.09% (inactive)
C[N+]1(C)CCOC(O)(c2ccc(-c3ccc(C4(O)C[N+](C)(C)CCO4)cc3)cc2)C1 (configuration not stated),inactive and 14.1 µM (active),
c1ccc(Cc2nn3c(Cn4cnc5ccccc54)nnc3s2)cc1,2.24 µM (active),
c1cncc(CNCCc2c[nH]c3ccccc23)c1,,-3.63% (inactive)

SMILES,Potency,"activity, negative = inhibition"
O=c1[nH]c(=O)n(Cc2ccccc2)c(O)c1/C=N/Nc1c(F)c(F)c(F)c(F)c1F,,-0.117% (inactive)
CCCCC#N,,3.32% (inactive)
COc1ccccc1-n1c(O)c(C=NC2CC2)c(=O)[nH]c1=O,,-2.25% (inactive)
Cc1ccc(N(C)C(=O)Oc2cccc3ccc(C)nc23)cc1,,6.33% (inactive)
CCC(C)C(=O)O[C@@H]1C[C@@]2(C)C(c3ccoc3)OC(=O)CC23OC2(C)O[C@@]14[C@@]1(C)C(CC(=O)OC)C5(C)CC1(O)C(O)(C5OC(=O)C1(C)OC1C)C(OC(C)=O)[C@@]34O2 (some centres not stated),,2.69% (inactive)
CCOP(=O)(OCC)C(NC(=O)c1ccc(OC)cc1)C(Cl)(Cl)Cl (configuration not stated),,2.96% (inactive)
CCN(CC)C(=O)c1ccc(NC(=O)c2cc(-n3cnnc3)ccc2Cl)cc1,25.1 µM (active),
Cc1ccc2c(c1)=C/C(=C\c1c(O)[nH]c(=O)[nH]c1=O)C(=O)N=2,1.58 µM (active),
CNC(=S)N/N=C1\C2CN3CCN(C2)CC1(c1ccccc1)C3,,-2.12% (inactive)
OC(CNC1CCCCC1)c1ccccc1 (configuration not stated),,13.7% (inactive)
Cc1ccc(NN=C2C(=O)OC(C)(C)OC2=O)c(C)c1,10 µM (active),
BrC1C(Br)C(Br)C(Br)C(Br)C1Br (configuration not stated),20 µM (active),
Cc1ncsc1CCCl,,-8% (inactive)
CN[C@@H]1C[C@H]2O[C@@](C)([C@@H]1OC)n1c3ccccc3c3c4c(c5c6ccccc6n2c5c31)C(=O)NC4,,-5.83% [at 13.5 µM] (inactive)
CC(C)(C)CC(=O)Nc1nnc(SCC(=O)NCc2cccs2)s1,17.8 µM (active),
CNC(=O)N(C)c1nnc(C(C)(C)C)s1,inactive,
C=CCN1CCC2(C)c3cc(O)ccc3CC1[C@@H]2C (some centres not stated),,0.265% (inactive)
CCCCC/C=C\C/C=C\C/C=C\CCCCCCC(=O)NCCO,inactive,
CC(C)(O)/C=C\C(=O)[C@](C)(O)[C@H]1[C@H](O)C[C@]2(C)[C@@H]3CC=C4[C@@H](C=C(O)C(=O)C4(C)C)[C@]3(C)C(=O)C[C@@]12C,,8.67% [at 13.5 µM] (inactive)
O=C1N=c2ccccc2=C/C1=C\c1c(O)[nH]c(=S)[nH]c1=O,2.51 µM (active),
O=C(CCN1CCCCC1)NCC(=O)Nc1ccc(Br)cc1C(=O)c1ccccc1,,1.09% (inactive)
Clc1ccc2nc3c(c(-c4ccccc4)c2c1)CNCC3,,11.2% (inactive)
Cc1cccc(-n2c(O)c(/C=N/N3CCOCC3)c(=O)[nH]c2=S)c1,,0.025% (inactive)
CCOc1ccc(CN(CCCl)CCCl)cc1C(=O)OC,,-5.9% (inactive)
CCN(CC)CCn1ncc2c(N)ncnc21,,1.51% [at 13.5 µM] (inactive)
CC(=O)NBr,,5.46% (inactive)
